Results as given in PubChem BioAssay (NCATS).
“And” between values parts separate entries of the source, which are not always exact repeats. Equal entries are not always repeated. Records with an inconclusive call do not appear. The source made the active and inactive calls. Unless noted, calls come from the whole dose curve.

How the values were obtained:
[1] = Cell Viability - BJ (AID 421); details: BJ fibroblast viability, qHTS;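 note: potency is the fitted concentration of half-maximal effect; cells exposed to compound for 40 hours at 37 °C before readout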
Outline: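 Cytotoxicity in human BJ foreskin fibroblasts is scored as loss of cellular ATP after a 40-hour exposure, measured by luciferase luminescence. Controls are DMSO and 100 uM tamoxifen.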

[2] = Cell Viability - Jurkat (AID 426;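 active = dose-dependent loss of cell ATP signal giving a full or clear fitted curve, ranked by lower potency value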;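 note: potency is the fitted concentration of half-maximal effect; cells exposed to compound for 40 hours at 37 °C before ATP read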); details: qHTS
Outline: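 Seed 5000 Jurkat E6-1 cells/well; add compound; incubate 40 hr at 37 °C; add CellTiter-Glo; wait 20 min at room temperature; read luminescence. Fit concentration-response with Hill equation for AC50.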

[3] = Cell Viability - Hek293 (AID 427;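 active = compounds whose dose-response curve shows a full or clear partial loss of cell viability, called from curve shape rather than a numeric limit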;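 note: potency is the fitted concentration of half-maximal effect; cells exposed to compound for 40 hours at 37 °C before reading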); details: qHTS
Outline: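 qHTS, human embryonic kidney (adenovirus-transformed) cells; 40 hr cpd, 37 °C; CellTiter-Glo ATP luminescence. Norm: DMSO = 0, 100 uM tamoxifen = 100% inhibition. Hill-fit AC50.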

[4] = Cell Viability - HepG2 (AID 433); details: qHTS;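 note: potency is the fitted concentration of half-maximal effect; potency for ATP loss meaning cytotoxicity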
Outline: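 HepG2 hepatocellular carcinoma cells (1500/well) were treated with compounds for 40 h at 37 °C in complete medium; intracellular ATP was read by CellTiter-Glo luminescence. Data were normalized to DMSO and 100 uM tamoxifen, and AC50 came from Hill fits.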

[5] = Cell Viability - MRC5 (AID 434); details: MRC5 lung fibroblast viability, qHTS;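 note: potency is the fitted concentration of half-maximal effect; potency reflects cytotoxicity seen as loss of intracellular ATP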
Outline: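 MRC5 normal human lung fibroblasts (1500/well) were treated with compounds for 40 hr at 37 °C in complete medium, and viable cells were measured as intracellular ATP by CellTiter-Glo luminescence. AC50 came from Hill fits, normalized to DMSO and 100 uM tamoxifen.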

[6] = Cell Viability - SK-N-SH (AID 435); details: SK-N-SH neuroblastoma cell viability qHTS;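 note: potency is the fitted concentration of half-maximal effect; compound exposure lasted 40 h at 37 °C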
Outline: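 SK-N-SH human neuroblastoma cells (1500/well) were exposed to compounds in complete medium for 40 h at 37 °C, and intracellular ATP was then measured by CellTiter-Glo luminescence. AC50 was taken from Hill fits, normalized to DMSO and 100 uM tamoxifen.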

[7] = target: Cytochrome P450 1A2 (Homo sapiens) (UniProt P05177); test: p450-cyp1a2 (AID 410); details: recombinant CYP1A2, luciferin-ME demethylation, luminescence; series mostly up to 57 µM; note: potency is the fitted concentration of half-maximal effect;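 for activity change, negative = inhibition: -100% = full effect of reference inhibitor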
Outline: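 Inhibition was calculated relative to 57 uM furafylline (full inhibition). The reaction used human CYP1A2 at 20nM with Luciferin-ME at its Km, 100uM, driven by an NADPH-regenerating system for 60 min at room temperature.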

[8] = NFAT Signaling Pathway (AID 444; active = well fitted curve in either direction with a large enough effect, not every such curve was filed as active;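 note: carbachol stimulus at about its EC50 of 1 µM final; % is set by controls: 0 for no effect and ±100 for the full control effect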); details: Jurkat NFAT-bla M1, carbachol, beta-lactamase ratio, 5 h; at 38 µM (top of the series) unless noted
Outline: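 Jurkat cells carrying an NFAT-driven β-lactamase reporter and co-transfected muscarinic M1 receptor were treated with compound plus carbachol (1 uM final, an EC50 level) for 5 h at 37 °C. CCF4 loading followed for 1 h at RT; 460/530 nm ratio gave %activity.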

Cytochrome P450 1A2 (Homo sapiens), sequence (P05177 whole entry, looked up): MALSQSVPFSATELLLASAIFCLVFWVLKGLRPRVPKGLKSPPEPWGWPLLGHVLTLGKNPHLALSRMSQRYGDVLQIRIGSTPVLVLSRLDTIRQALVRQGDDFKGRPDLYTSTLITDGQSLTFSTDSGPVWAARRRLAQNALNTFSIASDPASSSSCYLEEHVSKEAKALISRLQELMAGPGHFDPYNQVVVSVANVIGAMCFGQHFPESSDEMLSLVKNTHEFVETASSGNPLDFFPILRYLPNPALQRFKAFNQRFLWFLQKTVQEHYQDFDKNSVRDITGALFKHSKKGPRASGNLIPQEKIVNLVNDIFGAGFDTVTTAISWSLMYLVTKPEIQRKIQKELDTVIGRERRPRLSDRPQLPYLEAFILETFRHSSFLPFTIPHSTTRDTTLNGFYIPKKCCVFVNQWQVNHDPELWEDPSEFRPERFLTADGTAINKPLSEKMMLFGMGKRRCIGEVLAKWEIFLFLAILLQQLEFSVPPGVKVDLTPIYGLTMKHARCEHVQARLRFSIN

SMILES	Potency [1]	Potency [2]	Potency [3]	Potency [4]	Potency [5]	Potency [6]	Potency [7]	activity change, negative = inhibition [8]
CCOC(=O)c1ccccc1C(=O)OCC	> 92 µM (inactive)	> 92 µM (inactive)	> 92 µM (inactive)	> 92 µM (inactive)	> 92 µM (inactive)	> 92 µM (inactive)	–	–
CCCCCCCCOC(=O)c1ccccc1C(=O)OCCCCCCCC	> 92 µM (inactive)	–	> 92 µM (inactive)	> 92 µM (inactive)	> 92 µM (inactive)	> 92 µM (inactive)	–	–
CCN(CCCl)Cc1ccccc1Br	–	–	–	–	–	–	15.8 µM (active)	-24.5% (inactive)
ClCC1CO1 (configuration not stated)	> 92 µM (inactive)	> 92 µM (inactive)	> 92 µM (inactive)	> 92 µM (inactive)	> 92 µM (inactive)	> 92 µM (inactive)	–	–
C[C@H]1CCC[C@H](O)CCCCCc2cc(O)cc(O)c2C(=O)O1	> 92 µM (inactive)	> 92 µM (inactive)	–	> 92 µM (inactive)	> 92 µM (inactive)	–	–	–
O=C1C2CC=CCC2C(=O)N1SC(Cl)(Cl)Cl (configuration not stated)	54.5 µM (active) and 21.4 µM (active)	4.24 µM (active) and 4.76 µM (active)	26.5 µM (active) and 26.9 µM (active)	40.6 µM (active) and 37.9 µM (active)	24.9 µM (active) and 14.7 µM (active)	27.7 µM (active) and 13.2 µM (active)	–	–
CC(C)Nc1ccc(Nc2ccccc2)cc1	–	22.8 µM (active)	–	–	–	40.5 µM (active)	–	–
C[C@H]1CC[C@@H]2[C@@H](C)[C@H]3[C@H](C[C@H]4[C@@H]5CC=C6CC(O[C@@H]7O[C@H](CO)[C@H](O)[C@H](O[C@@H]8O[C@H](CO)[C@@H](O)[C@H](O)[C@H]8O)[C@H]7O[C@H]7O[C@@H](C)[C@H](O)[C@@H](O)[C@H]7O)CC[C@]6(C)[C@H]5CC[C@]34C)N2C1 (some centres not stated)	35 µM (active)	32.5 µM (active)	39.3 µM (active)	23.7 µM (active)	45 µM (active)	24.8 µM (active)	–	–
O=Cc1ccco1	> 92 µM (inactive)	> 92 µM (inactive)	> 92 µM (inactive)	> 92 µM (inactive)	> 92 µM (inactive)	> 92 µM (inactive)	–	–
c1ccc2c(c1)[I+]c1ccccc1-2	–	–	–	–	–	–	126 nM (active) and 20 nM (active)	-17.4% (inactive)
O=[N+]([O-])c1ccc(F)c([N+](=O)[O-])c1	59.9 µM (active)	8.96 µM (active)	–	46.1 µM (active)	> 92 µM (inactive)	45.7 µM (active)	–	–
[O]=[Cd]	> 92 µM (inactive)	> 92 µM (inactive)	> 92 µM (inactive)	> 92 µM (inactive)	> 92 µM (inactive)	> 92 µM (inactive)	–	–
[Cl-].[Cl-].[Hg+2]	29.4 µM (active)	25.3 µM (active)	19.4 µM (active)	–	33.4 µM (active)	16 µM (active)	–	–
CCCCCl	> 92 µM (inactive)	> 92 µM (inactive)	> 92 µM (inactive)	> 92 µM (inactive)	> 92 µM (inactive)	> 92 µM (inactive)	–	–
C[C@]12CCC(=O)C[C@@H]1CC[C@@H]1[C@@H]2CC[C@]2(C)[C@@H](O)CC[C@@H]12	> 92 µM (inactive)	> 92 µM (inactive)	–	> 92 µM (inactive)	> 92 µM (inactive)	> 92 µM (inactive)	–	–
O=C/C=C/c1ccccc1	> 92 µM (inactive)	–	–	> 92 µM (inactive)	> 92 µM (inactive)	> 92 µM (inactive)	–	–
O=c1ccc2[nH]cc(C3=CCNCC3)c2[nH]1	–	–	–	–	–	–	inactive	–
ClC(Cl)(Cl)Cl	> 92 µM (inactive)	> 92 µM (inactive)	> 92 µM (inactive)	> 92 µM (inactive)	> 92 µM (inactive)	> 92 µM (inactive)	–	–
CN1[C@@H]2CC[C@H]1CC(OC1c3ccccc3CCc3ccccc31)C2 (some centres not stated)	–	–	–	–	–	–	inactive	-67.9% [at 17.2 µM] (active)
COC1=CC(=O)O[C@@H](/C=C/c2ccccc2)C1	> 92 µM (inactive)	> 92 µM (inactive)	> 92 µM (inactive)	> 92 µM (inactive)	> 92 µM (inactive)	> 92 µM (inactive)	–	–
O=CC=O	> 92 µM (inactive)	> 92 µM (inactive)	> 92 µM (inactive)	> 92 µM (inactive)	> 92 µM (inactive)	> 92 µM (inactive)	–	–
